Several values for one entry are separate records, joined by “and”; a condition that tells them apart may be missing. Equal entries are not always repeated. Records with an inconclusive call do not appear. Some structures have more than one record in an assay (separate samples or runs), and their calls can disagree. Activity calls are given as the source filed them. The calls were made as follows, unless noted: active = hit-call score of the fitted dose curve at least 0.9, where 1 is the maximum; inactive = score below 0.9.
Legend:
[1] = target: Estrogen receptor (Homo sapiens) (UniProt P03372); assay: CCTE_Deisenroth_AIME_384WELL_LUC_Active: CCTE's 384-well Estrogen Receptor Transactivation Assay with AIME metabolic competence (ERTA luciferase; metabolism positive), Deisenroth Lab (AID 2284030; active = hit-call score of the fitted dose curve at least 0.9, where 1 is the maximum)
In short: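 Estrogenic luciferase signal in VM7Luc4E2 cells is measured at 24 hour, after chemicals have been preconditioned 2 hours with PB/BNF-induced rat hepatic S9 in alginate. Gain of signal is fitted relative to 17beta-estradiol, across 0.002 - 200 uM.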

[2] = CCTE_Deisenroth_AIME_384WELL_CTox_Active: Cytotoxicity Assessment (CTOX) in CCTE's 384-well Estrogen Receptor Transactivation Assay with AIME metabolic competence (metabolism positive), Deisenroth Lab (AID 2284037; active = hit-call score of the fitted dose curve at least 0.9, where 1 is the maximum;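 also: chemicals first conditioned 2 h by alginate-bound induced rat liver S9 before cells; activity means signal loss indicating cell death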)
In short: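 VM7Luc4E2 breast cells received medium pre-incubated 2 h with chemical over alginate microspheres holding induced male Sprague Dawley rat liver S9; viability read 24 h later by protease-substrate fluorescence. Loss of signal, bidirectional fit, 0.002–200 uM.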

[3] = target: Estrogen receptor (Homo sapiens) (UniProt P03372); assay: CCTE_Deisenroth_AIME_384WELL_LUC_Inactive: CCTE's 384-well Estrogen Receptor Transactivation Assay without AIME metabolic competence (ERTA luciferase; metabolism negative), Deisenroth Lab (AID 2284038; active = hit-call score of the fitted dose curve at least 0.9, where 1 is the maximum;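 also: hits raise estrogen receptor luciferase signal so potencies reflect agonists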)
In short: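 Metabolism-negative mode: chemicals (10-point, 0.002–200 uM) held 2 h with alginate-water microspheres, then conditioned medium applied to VM7Luc4E2 cells for 24 h. Luciferase induction referenced to 17beta-estradiol.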

[4] = CCTE_Deisenroth_AIME_384WELL_CTox_Inactive: Cytotoxicity Assessment (CTOX) in CCTE's 384-well Estrogen Receptor Transactivation Assay without AIME metabolic competence (metabolism negative), Deisenroth Lab (AID 2284039; active = hit-call score of the fitted dose curve at least 0.9, where 1 is the maximum;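 also: cell viability via live-cell protease substrate cleaved to fluorescent probe; cells exposed 24 h to medium preincubated 2 h with alginate-water beads without S9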)
In short: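 VM7Luc4E2 human breast cells received conditioned medium from a 2 h incubation of chemical with alginate-water microspheres (no S9), then were exposed 24 h. Viability was read as protease-substrate cleavage to a fluorescent probe; loss of signal was fitted bidirectionally over 0.002–200 uM.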

[5] = target: Estrogen receptor (Homo sapiens) (UniProt P03372); assay: CCTE_Deisenroth_AIME_384WELL_LUC_Shift: CCTE's 384-well Estrogen Receptor Transactivation Assay with AIME metabolic competence data shift (ERTA luciferase; difference in metabolism positive and negative), Deisenroth Lab (AID 2284041);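 also: shift is response with S9 minus without S9 so positive means metabolism raised ER signal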
In short: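 Here, parent compounds undergo 2 h phase I metabolism by PB/BNF-induced rat S9 before 24 h transactivation in VM7Luc4E2 cells; the curve models S9-positive minus S9-negative response over a 10-point series.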

[6] = CCTE_Deisenroth_AIME_96WELL_CTox_Inactive: Cytotoxicity Assessment (CTOX) in CCTE's 96-well Estrogen Receptor Transactivation Assay without AIME metabolic competence (metabolism negative), Deisenroth Lab (AID 2284029; active = hit-call score of the fitted dose curve at least 0.9, where 1 is the maximum)
In short: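 Chemicals (0.002 - 200 uM, 10 points) incubated 2 h with alginate-water microspheres (no S9), then medium moved onto VM7Luc4E2 cells for 24 h. Viability by protease-substrate cleavage to fluorescent probe; bidirectional fitting.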

[7] = CCTE_Shafer_MEA_dev_firing_rate_mean: CCTE's Neural Network Formation Assay for Mean Firing Rate, Shafer Lab (AID 2284031);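 as to AC50: curve fitted for loss of firing so AC50 reflects decreased mean firing rate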
In short: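 Primary rat cortical neurons on 48-well MEA plates, exposed from plating day 0 with dosing renewed on DIV 5 and 9. Mean well firing rate over active electrodes, recorded days 5, 7, 9, 12, summarised as trapezoidal AUC.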

[8] = CCTE_Shafer_MEA_dev_active_electrodes_number: CCTE's Neural Network Formation Assay for Number of Active Electrodes, Shafer Lab (AID 2284040; active = hit-call score of the fitted dose curve at least 0.9, where 1 is the maximum;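 as to AC50: potency for loss of active electrodes versus DMSO so lower counts are hits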)
In short: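 Primary rat cortical neurons on 16-electrode MEA wells, exposed from day 0 through day 12 with compound renewed at DIV 5 and 9 feeds. Active electrodes (mean firing ≥5 spikes/min) counted at DIV 5, 7, 9, 12; trapezoidal AUC across days, loss-of-signal versus DMSO.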

[9] = CCTE_Shafer_MEA_dev_burst_rate: CCTE's Neural Network Formation Assay for Burst Rate, Shafer Lab (AID 2284042);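 as to AC50: potency for loss of burst rate below DMSO control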
In short: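 Rat primary cortical cultures on PEI/laminin MEA; compound from plating, re-dosed at DIV 5, 9 media change. Single-electrode bursts/recording length, well mean of active electrodes; AUC over DIV 5–12 recordings; loss-of-signal vs DMSO.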

[10] = CCTE_Shafer_MEA_dev_interburst_interval_mean: CCTE's Neural Network Formation Assay for Mean Interburst Interval, Shafer Lab (AID 2284046);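 also: well-mean interburst interval of bursting electrodes as AUC over four recording days; curve fitted for decrease in interburst interval relative to DMSO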
In short: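 Rat cortical neurons, 1.5 x 10^5 cells/well, 48-well MEA; compound from day 0 through DIV 12, media and treatment renewed DIV 5/9. Recordings DIV 5, 7, 9, 12; well-mean interburst interval → trapezoidal AUC, loss direction vs DMSO.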

[11] = CCTE_Shafer_MEA_dev_inter_network_spike_interval_mean: CCTE's Neural Network Formation Assay for Mean Inter-network Spike Interval, Shafer Lab (AID 2284047);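 as to AC50: potency for a decrease in mean inter-network spike interval below DMSO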
In short: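 Primary rat cortical neurons on PEI-coated 48-well MEAs (16 electrodes/well) were exposed from plating day 0 to DIV 12, with dosing renewed at DIV 5 and 9. Recordings at DIV 5, 7, 9, 12 were collapsed by trapezoidal AUC, loss-of-signal fit vs DMSO.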

[12] = CCTE_Shafer_MEA_dev_network_spike_number: CCTE's Neural Network Formation Assay for Number of Network Spikes, Shafer Lab (AID 2284048);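 also: synchronized bursts across electrodes counted on days 5 7 9 12 and integrated as AUC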;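 as to AC50: fit as a loss of signal meaning fewer network spikes than DMSO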
In short: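 Primary rat cortical neurons were seeded at 1.5 x 10^5 cells/well on PEI-coated 16-electrode MEA wells with laminin, exposed from plating day 0, compound renewed at DIV 5 and 9. Network spikes were recorded on days 5, 7, 9, 12 and summarized as trapezoidal AUC versus DMSO.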

[13] = CCTE_Shafer_MEA_dev_network_spike_peak: CCTE's Neural Network Formation Assay for Mean Number of Electrodes in Network Spike, Shafer Lab (AID 2284049);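 as to AC50: fitted for loss of signal meaning fewer electrodes in network spikes than DMSO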
In short: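 Continuous 12-day exposure of rat cortical cultures, starting at plating, on MEA plates. Endpoint: electrodes participating in network-spike peaks, AUC across DIV 5–12, DMSO as negative control.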

[14] = CCTE_Shafer_MEA_dev_spike_duration_mean: CCTE's Neural Network Formation Assay for Mean Spike Duration, Shafer Lab (AID 2284051);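 also: mean network spike duration pooled as area under curve over DIV 5 to 12 recordings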;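 as to AC50: potency for a decrease in mean network spike duration versus DMSO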
In short: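 Rat cortical primary cultures, 48-well MEA (16 electrodes/well); compound from plating, renewed DIV 5, 9. Network spike duration (AxIS adaptive detector) recorded DIV 5/7/9/12, combined as trapezoidal AUC; loss direction vs DMSO.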

[15] = CCTE_Shafer_MEA_dev_per_network_spike_spike_number_mean: CCTE's Neural Network Formation Assay for Mean Number of Spikes in a Network Spike, Shafer Lab (AID 2284053);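 as to AC50: fitted as decrease in spikes per network spike relative to DMSO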
In short: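 Rat cortical primary cultures on 48-well MEA; compound from day 0, re-dosed with full media change DIV 5, 9. Recorded DIV 5, 7, 9, 12; spikes in 0.05 s window at network-spike peak ÷ total network spikes; AUC; loss vs DMSO.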

[16] = CCTE_Shafer_MEA_dev_per_network_spike_spike_percent: CCTE's Neural Network Formation Assay for Percent of Spikes in a Network Spike, Shafer Lab (AID 2284054)
In short: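 Primary rat cortical neurons on 16-electrode MEA wells (PEI-coated, laminin at plating), exposed from day 0 with renewal at DIV 5 and 9; spikes within 0.05 s of network-spike peaks over total spikes, AUC across days 5, 7, 9, 12.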

[17] = CCTE_Shafer_MEA_dev_LDH: CCTE's Lactate Dehydrogenase Assay for Cytotoxicity in the Neural Network Formation Assay, Shafer Lab (AID 2284068; active = hit-call score of the fitted dose curve at least 0.9, where 1 is the maximum;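 also: exposure for twelve days from plating with re-dosing on DIV 5 and 9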)
In short: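 Rat cortical primary neurons, MEA culture; dosing day 0–12, full medium plus compound exchange DIV 5, 9. Read-out: LDH enzyme activity, spectrophotometric. DMSO = negative control/baseline; signal loss → cytotoxicity.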

[18] = UKN5_HCS_SBAD2_cell_viability: Viability Assessment in the University of Konstanz (UKN) Leist Lab Neurite Outgrowth Assay in human iPSC-derived immature Dorsal Root Ganglia Neurons (UKN5) (AID 2284056)
In short: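 iPSC-derived immature peripheral neurons (SBAD2) seeded on Matrigel with CHIR99021, SU5402 and DAPT, dosed 1 h later for 24 h. Viability from Hoechst H-33342 and calcein-AM live staining, high-content imaging; bidirectional fit versus DMSO.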

Measured: AC50

Chain of Estrogen receptor (Homo sapiens) (P03372 whole entry, looked up): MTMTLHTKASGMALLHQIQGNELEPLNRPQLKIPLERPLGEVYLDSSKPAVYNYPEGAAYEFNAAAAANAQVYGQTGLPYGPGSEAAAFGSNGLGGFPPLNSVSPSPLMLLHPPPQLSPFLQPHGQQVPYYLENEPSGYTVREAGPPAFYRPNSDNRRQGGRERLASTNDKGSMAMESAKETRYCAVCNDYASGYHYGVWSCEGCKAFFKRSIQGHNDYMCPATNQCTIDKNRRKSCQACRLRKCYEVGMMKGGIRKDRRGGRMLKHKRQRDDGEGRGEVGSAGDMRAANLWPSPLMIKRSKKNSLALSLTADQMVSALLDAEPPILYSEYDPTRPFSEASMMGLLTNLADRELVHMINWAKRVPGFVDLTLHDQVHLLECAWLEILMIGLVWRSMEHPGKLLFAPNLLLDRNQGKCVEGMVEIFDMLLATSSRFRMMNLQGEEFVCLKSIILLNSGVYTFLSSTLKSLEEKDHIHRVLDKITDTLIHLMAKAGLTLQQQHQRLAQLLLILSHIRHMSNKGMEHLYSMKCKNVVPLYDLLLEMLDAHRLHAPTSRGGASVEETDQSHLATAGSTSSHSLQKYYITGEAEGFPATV

O=C1CN(N=Cc2ccc([N+](=O)[O-])o2)C(=O)N1
active: [4] 31200 nM
inactive: [1] | [2] | [3] | [5]

CCCCOC(=O)c1ccccc1
inactive: [1] | [2] | [3] | [4] | [5]

CCN(CC)C(=S)SSC(=S)N(CC)CC
inactive: [6] | [1] | [2] | [4] | [5]
active: [7] 98.7 nM and 42.1 nM | [8] 118 nM and 54.8 nM | [9] 124 nM and 50 nM | [10] 200 nM and 55.2 nM | [11] 225 nM and 91.6 nM | [12] 102 nM and 52.1 nM | [13] 110 nM and 50.8 nM | [14] 106 nM and 47.6 nM | [15] 102 nM and 55.3 nM | [16] 161 nM and 86.3 nM | [17] 120 nM and 58 nM

CCc1cccc(CC)c1N
inactive: [1] | [2] | [3] | [5]
active: [4] 160000 nM

COS(C)(=O)=O
inactive: [1] | [2] | [3] | [4] | [5]

OCCOCCOCCO
inactive: [1] | [2] | [3] | [4] | [5]

COc1cc2c(c(OC)c1OC)-c1ccc(OC)c(=O)cc1[C@@H](NC(C)=O)CC2
inactive: [1] | [3] | [5]
active: [7] 17.9 nM | [2] 19800 nM | [4] 19800 nM | [8] 0.0284 µM | [9] 27.6 nM | [10] 15.9 nM | [11] 26.2 nM | [12] 26 nM | [13] 26.1 nM | [14] 24.8 nM | [15] 12.7 nM | [16] 3 nM | [17] 16.7 nM

CCCc1ccccc1
inactive: [1] | [2] | [3] | [4] | [5]

CC(C)CC(C)O (configuration not stated)
inactive: [1] | [2] | [3] | [4] | [5]

c1ccc2ncccc2c1
inactive: [1] | [3] | [5]

CCn1nc(C)c2c1C(=O)NCC(c1ccc(O)cc1)=N2
inactive: [1] | [3] | [5]

CCOc1ccc2[nH]cc(C(=O)NCc3ccccc3)c(=O)c2n1
active: [8] 1.23 µM
not listed: [2] | [4] | [6] | [17] | [18]
inactive: all other assays above

OCc1ccccc1
inactive: [1] | [2] | [3] | [4] | [5]

C[C@@H](Oc1ccc(CNC(=O)c2cccnc2Oc2ccc3c(c2)OCO3)c(F)c1)C(=O)O
inactive: [1] | [2] | [3] | [4] | [5]

CC(C)CCCCCCOC(=O)C1CCCCC1C(=O)OCCCCCCC(C)C (configuration not stated)
inactive: [1] | [2] | [3] | [5]

OCC(CO)(CO)CO
inactive: [1] | [3] | [4] | [5]

CC(=O)c1ccccc1
inactive: [1] | [2] | [3] | [4] | [5]

CCOC(N)=O
inactive: [1] | [2] | [3] | [4] | [5]

c1ccc2c(c1)-c1cccc3c1c-2cc1ccccc13
active: [4] 19800 nM | [8] 7.57 µM | [13] 6220 nM | [14] 4480 nM
not listed: [6] | [18]
inactive: all other assays above

CCCCCOC(C)=O
inactive: [1] | [2] | [3] | [4] | [5]

c1ccc(C(O[C@@H]2CCCN(CCc3ccc4c(c3)OCO4)C2)c2ccccc2)cc1
active: [1] 29100 nM
inactive: [2] | [3] | [5]

FC(F)(F)C(F)(F)C(F)(F)C(F)(F)C(F)(F)C(F)(F)I
inactive: [7] | [8] | [9] | [10] | [11] | [12] | [13] | [14] | [15] | [16]

Nc1ccn([C@@H]2O[C@H](CO)[C@@H](O)[C@@H]2O)c(=O)n1
active: [7] 260 nM and 3.02 µM | [8] 185 nM and 303 nM | [9] 120 nM and 1.09 µM | [10] 158 nM and 437 nM | [11] 140 nM | [12] 144 nM and 143 nM | [13] 160 nM and 623 nM | [14] 145 nM and 889 nM | [15] 118 nM and 206 nM | [16] 179 nM and 84 nM | [17] 20.4 µM and 2.69 µM
inactive: [11] | [18]
